From PubChem BioAssay
HT1080-NT tox = qHTS for induction of synthetic lethality in tumor cells producing 2HG: qHTS for the HT-1080-NT fibrosarcoma cell line; HT-1080-NT fibrosarcoma viability, CellTiter-Glo ATP luminescence, 48 h; AID 686970, 2013; Potency, µM (doses to about 46.1 µM), most hits filed as cytotoxic; actives 1.6% (n = 360,000);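 note: NT is the 2HG producing partner of a matched IDH1 knockdown line; nearly all actives have a fitted effect of over 55% in size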
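Toxicity toward the 2HG-producing NT line was scored as %Activity, normalised to DMSO and no-cell wells, from CellTiter-Glo luminescence after 48 hours' treatment.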
IL-1B inflam inh = qHTS for Inhibitors of Inflammasome Signaling: IL-1-beta AlphaLISA Primary Screen. THP-1 LPS/ATP IL-1B secretion, AlphaLISA, 16 h; stronger effect = lower value. activity change, % at 57.5 µM. actives 4.7% (n = 360,000). AID 743279, 2014; in the data active = activity change below about -50%; inconclusive = mostly about -30% to -49%
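THP-1 cells pretreated 1 hr with compounds (up to 57.5 uM final), then stimulated with LPS (250 ng/mL final) plus ATP (1.25 mM final); secreted IL-1B measured by AlphaLISA after 16 hr, decreased signal indicating inhibition.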
DT40 TDP1 no CPT = qHTS for Inhibitors of human tyrosyl-DNA phosphodiesterase 1 (TDP1): qHTS in cells in absence of CPT; Potency, µM (top dose mostly 46.2 µM), actives largely listed as inhibitors; actives 15% (n = 420,000); DT40 Tdp1-/- hTDP1 cells, no CPT, ATP luminescence, 48 h; note: nearly all actives have a fitted effect of over 55% in size
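Growth of hTDP1-complemented DT40 Tdp1-knockout cells is measured by ATP luminescence after at least 48 hr compound exposure at 37 °C, with DMSO substituting for the 20 nM CPT used in the parallel screen.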
DT40 TDP1 CPT = qHTS for Inhibitors of human tyrosyl-DNA phosphodiesterase 1 (TDP1): qHTS in cells in presence of CPT; chicken DT40 Tdp1-/-;hTDP1 cells + 20 nM CPT, ATP luminescence, 48 h; Potency, µM (highest dose often 46.2 µM), actives largely listed as inhibitors; actives 12% (n = 420,000); note: nearly all actives have a fitted effect of over 55% in size
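Chicken DT40 Tdp1-/- cells complemented with human TDP1, 400 cells/well, exposed to compounds plus 20 nM camptothecin for at least 48 h at 37 C; viability read as ATP content by CellTiter-Glo luminescence.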
HT1080 IDH1KD tx = qHTS for induction of synthetic lethality in tumor cells producing 2HG: qHTS for the HT-1080-IDH1KD cell line; HT-1080 IDH1 knockdown viability, ATP luminescence, 48 h; Potency, µM (titrated, usually from 46.1 µM), usual class: cytotoxic; actives 2% (n = 360,000); AID 686971, 2013
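Knockdown cells (IDH1KD HT-1080) received compounds 2 h after plating at 750 cells/well and were kept 48 h at 37 °C in 5% FBS RPMI. A CellTiter-Glo luminescence read gave % activity for curve fitting.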
Hits are given with their value; – = inactive; ? = inconclusive; · = no result shown. The list is not random: actives were taken first. Their share in the collection is about 19%. Unless noted, calls come from the whole dose curve; as a rule, active = well fitted curve in the direction sought with a large enough effect; inconclusive = small, poorly fitted or top-dose-only effect, or another doubt; inactive = no such curve, though single readings can be large; an effect the other way counts as inactive or inconclusive.

SMILES	HT1080-NT tox	IL-1B inflam inh	DT40 TDP1 no CPT	DT40 TDP1 CPT	HT1080 IDH1KD tx
CC(C)CCNC(=O)c1nnc(Cc2ccc(Cl)cc2)o1	–	–	–	–	–
COc1cc(C(=O)N/N=C/c2cccc(Oc3ccccc3)c2)ccc1O	–	–	?	?	–
CC(C)Cn1c(SCC#N)nc2ccccc2c1=O	–	–	?	–	–
CCOC(=O)C1=C[C@@H](c2ccccc2)N(S(=O)(=O)c2ccc(C)cc2)[C@H]1c1cccc(Cl)c1	–	–	23µM	?	–
CN(C)C1(CNC(=O)c2cccc(S(=O)(=O)Nc3ccc(Br)cc3)c2)CCCCC1	–	–	–	?	–
N[C@H](C(=O)O)c1ccc(C(=O)O)cc1	·	·	–	–	·
Cn1sccc1=O	?	-52.9	2.91µM	2.91µM	?
Cc1cc(C(=O)NCCc2ccc(Cl)cc2)c2c(C)nn(-c3cccc(F)c3)c2n1	·	·	–	–	·
Cc1nc2ccccc2c(=O)n1/N=C/c1c(O)ccc2oc3c(c12)CCCC3	–	–	18µM	21µM	–
CCCSc1ccc([C@@H]2[C@H]3C(=O)N(CC)C(=O)[C@H]3[C@]3(C(=O)OC)CCCN23)cc1OC	–	–	?	?	–
Cc1ccccc1NC(=O)CSc1nc(N)c2c3c(sc2n1)CSC(C)(C)C3	?	–	?	23µM	?
O=C(Nc1ccc2c(c1)OCO2)c1cc(C2CCCCN2C(=O)c2ccc3ccccc3c2)on1 (configuration not stated)	–	–	14.6µM	18.4µM	–
COc1ccc(-c2cc(NC=O)c3ncc(-c4cccc(C(C)=O)c4)n3c2)cc1	–	–	18µM	?	?
CCc1ccc(-n2nc(C)c3c(C(=O)N4CCN(c5cccc(Cl)c5)CC4)cc(C)nc32)cc1	·	·	21µM	?	·
CCCCn1c(N)c(N(C)C(=O)c2c(C)nn(-c3ccccc3)c2C)c(=O)[nH]c1=O	–	–	–	–	–
O=C(O)c1ccc(N/N=C/C=C/c2ccc([N+](=O)[O-])o2)cc1	–	–	23µM	8.2µM	–
N=C(N)SCP(=O)(c1ccccc1)c1ccccc1	–	-85	18µM	21µM	–
COc1cc2c(cc1OC)C(C)N(S(=O)(=O)c1ccc(C)cc1)CC2 (configuration not stated)	–	–	?	–	–
COC(=O)[C@@]12C[C@@H](CC(=O)N3CCN(C(=O)C4CC4)CC3)C(=O)N(Cc3cccc4ccccc34)C1=CCC(C)(C)C2	?	–	21µM	?	?
Cc1cccc(/C=C/c2nc3ccccc3c(=O)n2Cc2ccccc2)c1	?	-70	?	?	?
COCCNc1nc(NCc2cccc(OC)c2OC)c2sccc2n1	?	–	12µM	?	–
COc1ccc(F)cc1CN1CCN(C(=O)c2ccc(S(=O)(=O)N3CCCCCC3)cc2)CC1	–	–	?	?	–
O=C(C1CCC1)N1CCN(S(=O)(=O)c2ccccc2)CC1	–	–	–	–	–
COC(=O)Cc1ccc(NC(=S)Nc2cccc(C)n2)cc1	–	–	18µM	?	–
O=C(NCC(c1ccco1)N1CCc2ccccc2C1)c1cccc(F)c1 (configuration not stated)	–	–	–	–	–
SMILES	HT1080-NT tox	IL-1B inflam inh	DT40 TDP1 no CPT	DT40 TDP1 CPT	HT1080 IDH1KD tx
O=C(Nc1ccc(Br)cn1)C1CCCN1S(=O)(=O)c1ccccc1 (configuration not stated)	–	–	?	?	–
CC1COc2ccccc2N1S(=O)(=O)c1ccc(Cl)cc1 (configuration not stated)	–	–	23µM	–	–
Nc1[nH]c(C(=O)c2ccccc2)c(-c2ccccc2C(F)(F)F)c1C(=O)c1cccs1	–	–	23µM	23µM	–
O=C(N[C@H]1CCC(=O)N(CCSc2ccc(Br)cc2)CC1)OCc1ccccc1	?	–	16µM	15µM	?
Cc1ccc(-c2c3c(=O)n(C)c(=O)n(C)c3cn2Cc2ccccn2)cc1	–	–	–	–	–
O=C(Nc1ccccc1)Nc1cc([N+](=O)[O-])ccc1F	–	–	?	–	–
CC(C)(C)c1ccc(C2CC2C(=O)N/N=C\c2cc3ccccc3nc2Cl)cc1 (configuration not stated)	–	–	16µM	?	–
CCN(CC)c1ccc(C(=O)OCC(=O)NC(C)(C)C)cc1	–	–	?	?	–
